Reference: publication PMC5540273 (PLoS ONE, 2017)

Key:
Conditions in all cases: concentration: 1 μM, replicates: in singlicate; n = 1
[1] = system: PLK2
[2] = system: PLK3
[3] = system: PLK4
[4] = system: PRKCD
[5] = system: PRKCE
[6] = system: PRKCH
[7] = system: PRKCI
[8] = system: PRKCQ
[9] = system: PRKD1
[10] = system: PRKD2
[11] = system: PRKD3
[12] = system: PRKG1
[13] = system: PRKG2
[14] = system: T1, PRKR
T1 construct: gene EIF2AK2

[15] = system: PRKX
[16] = system: PRP4
[17] = system: T2, PYK2
T2 construct: gene PTK2B

[18] = system: QSK
[19] = system: RAF1
[20] = system: RET
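Also: KINOMEscan kinase panel screen.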

Compound | %Inh [1] | %Inh [2] | %Inh [3] | %Inh [4] | %Inh [5] | %Inh [6] | %Inh [7] | %Inh [8] | %Inh [9] | %Inh [10] | %Inh [11] | %Inh [12] | %Inh [13] | %Inh [14] | %Inh [15] | %Inh [16] | %Inh [17] | %Inh [18] | %Inh [19] | %Inh [20]
COC(=O)Nc1nc2cc(Oc3ccc(NC(=O)Nc4cc(C(F)(F)F)ccc4F)cn3)ccc2[nH]1.Cl.Cl [GW681170] | 0% | 0% | 55% | 0% | 12% | 14% | 26% | 0% | 0% | 9% | 13% | 9% | 22% | 0% | 0% | 22% | 16% | 0% | 90.3% | 99.9%
COc1cc(Nc2ncc3c(C)nc(-c4cc5ccccc5[nH]4)n3n2)cc(OC)c1OC [GW869516] | 23% | 24% | 0% | 43% | 0% | 0% | 45% | 0% | 0% | 0% | 0% | 0% | 0% | 35% | 0% | 0% | 36% | 0% | 18% | 45%
Cc1cccc(NC(=O)Nc2ccc(Oc3ncnc4ccn(C)c34)cc2)c1 | 0% | 3% | 0% | 0% | 7% | 0% | 0% | 0% | 0% | 0% | 0% | 100% | 0% | 0% | 0% | 0% | 0% | 0% | 0% | 94%
NCCCC(NC(=O)c1cc(Br)c(-c2ccnc3[nH]ccc23)s1)c1ccccc1.O=C(O)C(F)(F)F.O=C(O)C(F)(F)F (centres unmarked) [GSK1287544] | 14% | 0% | 0% | 95.6% | 92.5% | 94.7% | 31% | 75% | 29% | 36% | 53% | 97.8% | 98% | 0% | 92.5% | 0% | 0% | 0% | 0% | 54%
Oc1cc(Nc2ccnc3cc(I)ccc23)ccc1F [GW552771] | 0% | 0% | 0% | 0% | 3% | 13% | 30% | 0% | 45% | 30% | 40% | 0% | 0% | 0% | 0% | 18% | 25% | 69% | 49% | 85%
O=C(Nc1cccc(Oc2ccc3nc(NC(=O)C4CC4)cn3n2)c1)c1ccccc1C(F)(F)F | 0% | 4% | 0% | 3% | 6% | 0% | 28% | 0% | 0% | 0% | 0% | 0% | 0% | 8% | 5% | 5% | 6% | 0% | 76% | 99.9%
C[C@@H](Oc1cc(-n2cnc3cc(-c4ccnc(NCCS(C)(=O)=O)c4)ccc32)sc1C(N)=O)c1ccccc1Cl [GSK907232] | 99.2% | 99.4% | 32% | 11% | 3% | 0% | 9% | 31% | 0% | 0% | 0% | 10% | 0% | 0% | 0% | 60% | 24% | 14% | 18% | 51%
Cn1cc(-c2[nH]c3cc(NC(=O)[C@H](N)C4CCCCC4)cc4c3c2C=NNC4=O)cn1 | 68% | 36% | 99.9% | 45% | 79% | 53% | 59% | 78% | 0% | 0% | 0% | 56% | 96.2% | 67% | 89% | 68% | 3% | 95.8% | 0% | 100%
Cl.Cl.NCC(NC(=O)c1cc(-c2ccccc2)c(-c2ccnc3[nH]ccc23)s1)c1ccccc1 (centres unmarked) [GSK1321561] | 30% | 0% | 4% | 98% | 69% | 86% | 37% | 49% | 38% | 8% | 38% | 70% | 18% | 3% | 76% | 5% | 0% | 14% | 18% | 35%
FC(F)(F)c1ccc(/C=C/c2cncnc2Nc2ccc3[nH]c(Cc4ccccc4)nc3c2)cc1 [GW709199] | 0% | 0% | 0% | 25% | 0% | 0% | 55% | 0% | 0% | 3% | 0% | 0% | 6% | 2% | 0% | 0% | 30% | 0% | 46% | 8%
